# Tests used:
# [1] = biological target: Ribosomal protein S6 kinase alpha-6 (Homo sapiens) (UniProt Q9UK32); conditions: at 1 µM;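 also: each value is a mean inhibition of RSK4 from a GSK PKIS panel screen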
# [2] = biological target: T1, Serine/threonine-protein kinase Sgk1 (Homo sapiens) (UniProt O00141); conditions: at 0.1 µM
# T1 sequence (whole entry): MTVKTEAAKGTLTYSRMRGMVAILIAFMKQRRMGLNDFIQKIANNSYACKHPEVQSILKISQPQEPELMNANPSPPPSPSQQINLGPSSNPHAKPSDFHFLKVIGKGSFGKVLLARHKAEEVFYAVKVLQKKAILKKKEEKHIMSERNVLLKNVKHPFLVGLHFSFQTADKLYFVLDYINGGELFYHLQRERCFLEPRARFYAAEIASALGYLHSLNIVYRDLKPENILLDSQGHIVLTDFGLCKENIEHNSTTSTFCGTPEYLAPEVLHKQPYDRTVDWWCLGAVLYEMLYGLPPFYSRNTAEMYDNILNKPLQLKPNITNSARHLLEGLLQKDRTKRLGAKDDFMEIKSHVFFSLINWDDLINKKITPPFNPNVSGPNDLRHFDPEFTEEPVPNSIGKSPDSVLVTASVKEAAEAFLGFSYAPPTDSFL
# [3] = biological target: T1, Serine/threonine-protein kinase Sgk1 (Homo sapiens); conditions: at 1 µM
# [4] = biological target: T2, Serine/threonine-protein kinase Sgk2 (Homo sapiens) (UniProt Q9HBY8); conditions: at 0.1 µM
# T2 sequence (whole entry): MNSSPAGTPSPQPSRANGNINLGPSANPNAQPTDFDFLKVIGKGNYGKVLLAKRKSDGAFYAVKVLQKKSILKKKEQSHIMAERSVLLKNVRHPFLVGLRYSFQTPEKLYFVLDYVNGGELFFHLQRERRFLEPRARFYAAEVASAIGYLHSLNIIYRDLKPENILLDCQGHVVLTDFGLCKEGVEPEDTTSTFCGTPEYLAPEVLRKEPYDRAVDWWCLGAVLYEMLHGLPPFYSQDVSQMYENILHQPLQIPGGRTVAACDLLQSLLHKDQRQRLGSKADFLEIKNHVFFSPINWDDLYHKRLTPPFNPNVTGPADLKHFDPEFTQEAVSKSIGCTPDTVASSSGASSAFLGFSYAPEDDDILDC
# [5] = biological target: T2, Serine/threonine-protein kinase Sgk2 (Homo sapiens); conditions: at 1 µM
# [6] = biological target: T3, Serine/threonine-protein kinase Sgk3 (Homo sapiens) (UniProt Q96BR1); conditions: at 0.1 µM
# T3 sequence (whole entry): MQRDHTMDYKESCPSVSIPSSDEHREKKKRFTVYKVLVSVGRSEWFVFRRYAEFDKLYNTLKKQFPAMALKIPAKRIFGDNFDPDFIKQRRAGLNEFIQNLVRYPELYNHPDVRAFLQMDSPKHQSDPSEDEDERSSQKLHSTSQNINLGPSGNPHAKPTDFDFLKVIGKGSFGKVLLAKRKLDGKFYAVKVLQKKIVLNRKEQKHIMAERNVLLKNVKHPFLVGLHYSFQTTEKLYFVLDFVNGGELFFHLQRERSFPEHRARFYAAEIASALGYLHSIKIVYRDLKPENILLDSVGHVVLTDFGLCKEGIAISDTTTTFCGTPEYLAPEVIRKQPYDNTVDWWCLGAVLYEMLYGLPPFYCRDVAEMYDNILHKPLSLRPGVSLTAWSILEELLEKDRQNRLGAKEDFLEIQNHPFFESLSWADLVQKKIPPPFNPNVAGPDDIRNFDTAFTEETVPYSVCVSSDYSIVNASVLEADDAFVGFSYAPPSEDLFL
# [7] = biological target: T3, Serine/threonine-protein kinase Sgk3 (Homo sapiens); conditions: at 1 µM
# [8] = biological target: 5'-AMP-activated protein kinase catalytic subunit alpha-1 (Homo sapiens) (UniProt Q13131); conditions: at 0.1 µM
# [9] = biological target: 5'-AMP-activated protein kinase catalytic subunit alpha-1 (Homo sapiens) (UniProt Q13131); conditions: at 1 µM
# [10] = biological target: 5'-AMP-activated protein kinase catalytic subunit alpha-2 (Homo sapiens) (UniProt P54646); conditions: at 0.1 µM
# [11] = biological target: 5'-AMP-activated protein kinase catalytic subunit alpha-2 (Homo sapiens) (UniProt P54646); conditions: at 1 µM
# [12] = biological target: T4, NUAK family SNF1-like kinase 1 (Homo sapiens) (UniProt O60285); conditions: at 0.1 µM
# T4 sequence (whole entry): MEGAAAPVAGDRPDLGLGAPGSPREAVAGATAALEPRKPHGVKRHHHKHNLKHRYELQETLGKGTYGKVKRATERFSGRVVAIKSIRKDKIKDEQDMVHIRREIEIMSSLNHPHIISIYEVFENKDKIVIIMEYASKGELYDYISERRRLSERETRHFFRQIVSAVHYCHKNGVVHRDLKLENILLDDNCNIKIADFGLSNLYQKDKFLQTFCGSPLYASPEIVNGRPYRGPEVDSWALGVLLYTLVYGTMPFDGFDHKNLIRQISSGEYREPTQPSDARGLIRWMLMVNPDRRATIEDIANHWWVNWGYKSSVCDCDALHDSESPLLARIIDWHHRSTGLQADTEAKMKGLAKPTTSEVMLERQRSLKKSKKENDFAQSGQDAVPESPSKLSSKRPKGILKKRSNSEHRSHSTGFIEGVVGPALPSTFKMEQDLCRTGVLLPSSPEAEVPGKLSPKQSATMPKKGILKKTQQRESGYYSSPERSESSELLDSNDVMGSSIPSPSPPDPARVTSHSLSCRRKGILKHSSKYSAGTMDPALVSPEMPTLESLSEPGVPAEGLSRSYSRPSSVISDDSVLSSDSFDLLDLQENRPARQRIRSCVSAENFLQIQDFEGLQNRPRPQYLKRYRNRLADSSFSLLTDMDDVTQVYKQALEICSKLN
# [13] = biological target: T4, NUAK family SNF1-like kinase 1 (Homo sapiens); conditions: at 1 µM
# [14] = biological target: T5, Serine/threonine-protein kinase BRSK1 (Homo sapiens) (UniProt Q8TDC3); conditions: at 0.1 µM
# T5 sequence (whole entry): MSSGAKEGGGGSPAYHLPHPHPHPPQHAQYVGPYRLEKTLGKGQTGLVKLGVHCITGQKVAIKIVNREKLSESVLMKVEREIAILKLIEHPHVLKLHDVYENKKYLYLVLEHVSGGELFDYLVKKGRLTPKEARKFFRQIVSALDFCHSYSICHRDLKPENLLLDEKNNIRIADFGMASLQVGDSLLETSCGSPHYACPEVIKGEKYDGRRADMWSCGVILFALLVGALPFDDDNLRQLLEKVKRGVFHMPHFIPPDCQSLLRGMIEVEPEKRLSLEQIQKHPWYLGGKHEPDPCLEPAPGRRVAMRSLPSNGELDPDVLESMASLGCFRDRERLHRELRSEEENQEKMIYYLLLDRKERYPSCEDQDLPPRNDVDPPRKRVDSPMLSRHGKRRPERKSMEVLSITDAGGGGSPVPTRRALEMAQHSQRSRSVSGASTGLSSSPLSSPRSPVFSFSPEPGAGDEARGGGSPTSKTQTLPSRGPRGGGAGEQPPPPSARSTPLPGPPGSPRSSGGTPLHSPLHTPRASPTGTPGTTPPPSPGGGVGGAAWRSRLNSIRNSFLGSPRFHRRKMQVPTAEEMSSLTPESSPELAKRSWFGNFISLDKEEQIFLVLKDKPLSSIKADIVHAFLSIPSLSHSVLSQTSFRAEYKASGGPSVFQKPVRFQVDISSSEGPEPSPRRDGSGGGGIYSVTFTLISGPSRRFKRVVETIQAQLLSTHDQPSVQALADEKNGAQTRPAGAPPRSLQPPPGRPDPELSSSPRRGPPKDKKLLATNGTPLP
# [15] = biological target: T5, Serine/threonine-protein kinase BRSK1 (Homo sapiens); conditions: at 1 µM
# [16] = biological target: T6, Serine/threonine-protein kinase BRSK2 (Homo sapiens) (UniProt Q8IWQ3); conditions: at 0.1 µM
# T6 sequence (whole entry): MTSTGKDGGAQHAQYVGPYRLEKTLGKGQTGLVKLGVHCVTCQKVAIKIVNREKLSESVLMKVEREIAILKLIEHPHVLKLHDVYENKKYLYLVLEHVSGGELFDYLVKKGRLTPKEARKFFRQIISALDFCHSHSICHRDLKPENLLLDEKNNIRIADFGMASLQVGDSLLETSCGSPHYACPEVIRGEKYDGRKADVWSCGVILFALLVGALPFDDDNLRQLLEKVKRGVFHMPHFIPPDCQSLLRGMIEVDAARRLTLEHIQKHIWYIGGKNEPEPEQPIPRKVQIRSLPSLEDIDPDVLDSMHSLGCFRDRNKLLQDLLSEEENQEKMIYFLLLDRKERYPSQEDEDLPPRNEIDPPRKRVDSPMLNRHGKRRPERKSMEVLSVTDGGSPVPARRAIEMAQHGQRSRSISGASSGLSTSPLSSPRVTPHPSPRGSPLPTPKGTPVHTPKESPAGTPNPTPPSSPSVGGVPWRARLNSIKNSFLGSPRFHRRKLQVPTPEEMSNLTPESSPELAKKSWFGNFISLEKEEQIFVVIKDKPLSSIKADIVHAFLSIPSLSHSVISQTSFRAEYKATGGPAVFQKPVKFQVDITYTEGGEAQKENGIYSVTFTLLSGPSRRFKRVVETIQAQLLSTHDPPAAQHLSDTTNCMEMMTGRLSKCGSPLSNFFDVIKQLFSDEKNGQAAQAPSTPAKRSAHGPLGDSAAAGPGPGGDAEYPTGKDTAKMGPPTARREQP
# [17] = biological target: T6, Serine/threonine-protein kinase BRSK2 (Homo sapiens); conditions: at 1 µM
# [18] = biological target: Calcium/calmodulin-dependent protein kinase type 1D (Homo sapiens) (UniProt Q8IU85); conditions: at 0.1 µM
# [19] = biological target: Calcium/calmodulin-dependent protein kinase type 1D (Homo sapiens) (UniProt Q8IU85); conditions: at 1 µM
# [20] = biological target: Calcium/calmodulin-dependent protein kinase type II subunit alpha (Homo sapiens) (UniProt Q9UQM7); conditions: at 0.1 µM;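 also: reported values are averages (mean inhibition of CAMK2A)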
# Chain of Calcium/calmodulin-dependent protein kinase type II subunit alpha (Homo sapiens) (Q9UQM7 whole entry): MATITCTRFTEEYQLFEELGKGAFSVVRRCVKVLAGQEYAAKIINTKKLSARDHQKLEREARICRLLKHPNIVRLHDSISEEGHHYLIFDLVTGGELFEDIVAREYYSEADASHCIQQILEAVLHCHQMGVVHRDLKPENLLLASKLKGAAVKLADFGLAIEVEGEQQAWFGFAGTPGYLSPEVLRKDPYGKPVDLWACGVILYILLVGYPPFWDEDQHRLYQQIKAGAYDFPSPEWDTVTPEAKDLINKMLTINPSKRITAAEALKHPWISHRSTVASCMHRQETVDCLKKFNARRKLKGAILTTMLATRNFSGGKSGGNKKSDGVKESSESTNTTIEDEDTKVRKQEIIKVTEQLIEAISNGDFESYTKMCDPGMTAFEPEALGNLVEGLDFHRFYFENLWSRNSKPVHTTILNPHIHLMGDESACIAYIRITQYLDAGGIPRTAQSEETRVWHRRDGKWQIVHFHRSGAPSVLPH
# Chain of 5'-AMP-activated protein kinase catalytic subunit alpha-2 (Homo sapiens) (P54646 whole entry, looked up): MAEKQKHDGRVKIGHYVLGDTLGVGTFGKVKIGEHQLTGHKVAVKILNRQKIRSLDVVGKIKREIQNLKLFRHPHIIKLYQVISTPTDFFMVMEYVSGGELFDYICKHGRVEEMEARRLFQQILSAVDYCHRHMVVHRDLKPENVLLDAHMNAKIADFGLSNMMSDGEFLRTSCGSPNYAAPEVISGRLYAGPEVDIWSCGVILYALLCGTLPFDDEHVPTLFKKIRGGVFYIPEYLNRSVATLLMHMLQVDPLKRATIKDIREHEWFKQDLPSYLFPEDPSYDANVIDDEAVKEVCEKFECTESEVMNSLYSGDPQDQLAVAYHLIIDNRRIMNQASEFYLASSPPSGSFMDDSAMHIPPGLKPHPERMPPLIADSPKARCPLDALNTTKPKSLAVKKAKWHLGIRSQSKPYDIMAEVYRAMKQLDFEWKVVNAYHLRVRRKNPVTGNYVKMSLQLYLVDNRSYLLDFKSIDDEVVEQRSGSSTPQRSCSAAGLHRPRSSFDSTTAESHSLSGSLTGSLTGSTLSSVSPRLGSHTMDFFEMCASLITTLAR
# Chain of 5'-AMP-activated protein kinase catalytic subunit alpha-1 (Homo sapiens) (Q13131 whole entry, looked up): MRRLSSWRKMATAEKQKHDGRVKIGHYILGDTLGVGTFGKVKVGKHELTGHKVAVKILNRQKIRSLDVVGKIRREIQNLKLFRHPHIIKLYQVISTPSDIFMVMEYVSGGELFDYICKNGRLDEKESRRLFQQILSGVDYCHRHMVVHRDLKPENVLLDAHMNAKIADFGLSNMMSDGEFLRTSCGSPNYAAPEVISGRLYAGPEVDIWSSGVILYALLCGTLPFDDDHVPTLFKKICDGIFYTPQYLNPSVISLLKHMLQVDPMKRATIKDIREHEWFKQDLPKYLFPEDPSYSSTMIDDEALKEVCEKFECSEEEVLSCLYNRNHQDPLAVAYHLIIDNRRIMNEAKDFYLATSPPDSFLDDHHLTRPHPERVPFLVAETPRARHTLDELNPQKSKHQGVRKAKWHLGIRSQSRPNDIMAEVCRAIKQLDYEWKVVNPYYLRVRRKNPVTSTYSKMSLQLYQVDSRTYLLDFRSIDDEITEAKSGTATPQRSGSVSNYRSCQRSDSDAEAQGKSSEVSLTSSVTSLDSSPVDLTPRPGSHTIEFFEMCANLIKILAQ
# Chain of Calcium/calmodulin-dependent protein kinase type 1D (Homo sapiens) (Q8IU85 whole entry, looked up): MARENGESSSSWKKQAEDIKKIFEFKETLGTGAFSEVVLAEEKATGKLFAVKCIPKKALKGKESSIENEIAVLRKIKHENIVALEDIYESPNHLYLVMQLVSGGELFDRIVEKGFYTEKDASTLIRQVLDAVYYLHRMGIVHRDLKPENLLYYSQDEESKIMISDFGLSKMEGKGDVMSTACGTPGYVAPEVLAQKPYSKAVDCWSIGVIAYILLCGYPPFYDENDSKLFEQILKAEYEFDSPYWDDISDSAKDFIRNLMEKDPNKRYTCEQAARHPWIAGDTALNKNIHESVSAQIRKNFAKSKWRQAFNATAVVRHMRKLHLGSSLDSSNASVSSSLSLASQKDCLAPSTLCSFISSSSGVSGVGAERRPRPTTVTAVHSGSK
# Chain of Ribosomal protein S6 kinase alpha-6 (Homo sapiens) (Q9UK32 whole entry): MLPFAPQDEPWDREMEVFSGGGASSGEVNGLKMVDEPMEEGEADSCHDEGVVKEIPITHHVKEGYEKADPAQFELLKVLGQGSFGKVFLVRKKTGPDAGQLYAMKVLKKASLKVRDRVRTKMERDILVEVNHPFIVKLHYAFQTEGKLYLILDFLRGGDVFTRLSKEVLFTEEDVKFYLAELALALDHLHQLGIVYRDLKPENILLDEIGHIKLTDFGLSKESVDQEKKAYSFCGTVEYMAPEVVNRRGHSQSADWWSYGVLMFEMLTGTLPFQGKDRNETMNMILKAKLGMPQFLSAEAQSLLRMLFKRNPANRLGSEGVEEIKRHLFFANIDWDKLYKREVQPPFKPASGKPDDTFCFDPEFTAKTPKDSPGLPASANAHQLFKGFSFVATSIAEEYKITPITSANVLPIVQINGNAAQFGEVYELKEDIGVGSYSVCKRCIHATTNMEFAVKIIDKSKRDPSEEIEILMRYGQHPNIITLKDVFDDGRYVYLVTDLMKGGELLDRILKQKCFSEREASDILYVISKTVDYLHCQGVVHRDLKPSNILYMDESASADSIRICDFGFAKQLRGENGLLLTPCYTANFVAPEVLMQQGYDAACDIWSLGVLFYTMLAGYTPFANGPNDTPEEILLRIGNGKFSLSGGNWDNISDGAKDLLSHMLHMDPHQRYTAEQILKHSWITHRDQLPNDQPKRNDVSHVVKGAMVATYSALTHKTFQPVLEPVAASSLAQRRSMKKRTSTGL
SMILES,inhibition [1] [%],inhibition [2] [%],inhibition [3] [%],inhibition [4] [%],inhibition [5] [%],inhibition [6] [%],inhibition [7] [%],inhibition [8] [%],inhibition [9] [%],inhibition [10] [%],inhibition [11] [%],inhibition [12] [%],inhibition [13] [%],inhibition [14] [%],inhibition [15] [%],inhibition [16] [%],inhibition [17] [%],inhibition [18] [%],inhibition [19] [%],inhibition [20] [%]
O=C(Nc1n[nH]c2nc(-c3ccco3)ccc12)C1CC1,0.71,2.03,0.33,0.71,0.28,-0.55,1.28,-0.2,1.85,1.32,3.94,0.19,2.78,0.98,3.49,0.55,4.63,0.8,2.1,1.71
Fc1ccc(-c2ncn(C3CCNCC3)c2-c2ccnc(Oc3ccc(F)c(F)c3)n2)cc1,-0.02,1.79,3.94,3.89,3.96,2.65,2.26,4.6,5.31,3.75,4.77,2.44,6.58,1.29,3.93,3.75,5.29,-1.15,-1.08,2.48
NS(=O)(=O)c1ccc(Nc2cc(-c3ccc(O)c(F)c3)n[nH]2)cc1,59.5,-0.99,3.11,-0.41,3.07,0.2,-0.29,0.53,15.2,0.54,8.67,2.73,11,0.57,10.9,2.75,16.7,-0.17,0.78,-4.96
O=C(NCC1CC1)c1ccc(-c2cccc(C(=O)NC3CC3)c2)cc1,0.61,0.99,0.82,0.58,3.1,1.28,1.29,2.2,3.29,0.26,1.74,1.06,4.26,1.95,0.89,1.44,-1.6,0.99,2.29,2.2
C[C@@H](Oc1cc(-n2cnc3ccc(OCC4CCN(C)CC4)cc32)sc1C(N)=O)c1ccccc1Cl,42.4,2.62,4.04,4.94,3.37,2.38,3.66,6.05,24.5,8.96,13.7,30.2,71.9,28.5,60,38.5,72.8,1.56,5.96,6.36
CCc1cccc(CC)c1/C=C/c1cncc(C(=O)NC)c1,1.72,2.19,-0.86,3.62,-2.52,0.54,0.72,1.05,1.48,0.22,2.36,1.6,6.57,1.79,0.96,0.46,0.3,0.62,1.99,3.18

# Reference: ChEMBL document CHEMBL1961873, “Compounds: GSK PKIS; Assays: Nanosyn kinase panel” (2012)
